An excerpt weighted towards active compounds, which were near 19% of everything screened.
HT1080NT lethal: kills 2HG-producing HT-1080-NT fibrosarcoma cells; Potency, µM (titrated, usually from 46.1 µM), usual class: cytotoxic; HT-1080-NT fibrosarcoma viability, CellTiter-Glo ATP luminescence, 48 h; AID 686970; 1.6% of 360,000 active;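 also: NT is the 2HG producing partner of a matched IDH1 knockdown line; nearly all actives have a fitted effect of over 55% in size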
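750 cells/well, RPMI + 5% FBS; 2 h settle, compound pin-transfer, 48 h at 37 degrees C. CellTiter-Glo 10 min RT, luminescence. Normalized to DMSO and media-only wells.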
DT40 TDP1 CPT: DT40-hTDP1 cell growth loss with CPT. AID 686979. chicken DT40 Tdp1-/-;hTDP1 cells + 20 nM CPT, ATP luminescence, 48 h. Potency, µM (series often up to 46.2 µM), hits mostly inhibitors. 12% of 420,000 active; also: nearly all actives have a fitted effect of over 55% in size
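Chicken DT40 Tdp1-/- cells complemented with human TDP1, 400 cells/well, exposed to compounds plus 20 nM camptothecin for at least 48 h at 37 C; viability read as ATP content by CellTiter-Glo luminescence.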
ELG1 DNA repair: ELG1-dependent DNA repair inhibition | AID 504467 | 2.3% of 330,000 active | Potency, µM (highest dose often 46.1 µM), most hits filed as inhibitors | HEK293T ELG1-luciferase reporter, luminescence, 16 h; DNA damage induced by 5-fluorouridine; also: nearly all actives have a fitted effect of over 55% in size
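Overnight (16 hr) co-exposure of 2,000 cells/well to 5-fluorouridine and compound at 37 °C preceded detection. Luciferase was quantified via ONE-Glo luminescence; loss of signal denotes inhibition.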
HT1080 IDH1KD tx: toxicity to HT-1080 IDH1 knockdown cells (counter line). HT-1080 IDH1 knockdown viability, ATP luminescence, 48 h. Potency, µM (titrated, usually from 46.1 µM), usual class: cytotoxic. 2% of 360,000 active. AID 686971
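Viability of IDH1-knockdown HT-1080 fibrosarcoma cells was assessed by CellTiter-Glo after 48 h at 37 °C with titrated compound; concentration-effect curves were classified by fit quality and response size.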
TDP1 cell noCPT: qHTS for Inhibitors of human tyrosyl-DNA phosphodiesterase 1 (TDP1): qHTS in cells in absence of CPT | DT40 Tdp1-/- hTDP1 cells, no CPT, ATP luminescence, 48 h | Potency, µM (series often up to 46.2 µM), actives largely listed as inhibitors | 15% of 420,000 active; also: nearly all actives have a fitted effect of over 55% in size
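Chicken DT40 Tdp1-/- cells stably complemented with human TDP1 were seeded at 400 cells/well with DMSO in place of 20 nM camptothecin. After compound pinning, cells grew at least 48 hr at 37 °C; viability read by CellTiter-Glo luminescence.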
IL1B secr inh: blocks inflammasome-driven IL-1 beta release; AID 743279; activity change, % at 57.5 µM; 4.7% of 360,000 active; THP-1 LPS/ATP IL-1B secretion, AlphaLISA, 16 h; stronger effect = lower value; in the data active = activity change below about -50%; inconclusive = mostly about -30% to -49%
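Secreted IL-1B measured by AlphaLISA bead assay after 16 h compound exposure of THP-1 cells; compounds (final up to 57.5 uM) added 1 h before LPS (250 ng/mL) and ATP (1.25 mM) stimulation; lower signal means less secretion.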
A number is an active result; 0 = inactive; ? = inconclusive; - = no result shown; [ ] = another dose, or the depositor's remark. Unless noted, calls follow the shape of the dose curve; as a rule, active = well fitted curve in the direction sought with a large enough effect; inconclusive = small, poorly fitted or top-dose-only effect, or another doubt; inactive = no such curve, though single readings can be large; an effect the other way counts as inactive or inconclusive.

SMILES	HT1080NT lethal	DT40 TDP1 CPT	ELG1 DNA repair	HT1080 IDH1KD tx	TDP1 cell noCPT	IL1B secr inh
Cn1cc(S(=O)(=O)c2ccccc2)c(=O)c2cc(F)c(N3CCN(c4ccc(F)cc4)CC3)cc21	-	0	-	-	?	-
Clc1ccc(-c2nnc(Sc3nc4ccccc4o3)c3ccccc23)cc1	11.2µM	?	?	11.2µM	16.4µM	-103.7
O=C(CSc1nc2ccccc2s1)N1c2ccccc2Sc2ccc(C(F)(F)F)cc21	0	?	0	0	15µM	0
N#Cc1c(SCC(=O)Nc2ccccc2)nsc1SCC(=O)Nc1ccccc1	0	0	0	0	0	0
N/C(CCS(=O)(=O)c1ccc(Cl)cc1)=N\OC(=O)c1ccc(Cl)cc1	0	?	0	0	21µM	?
O=C(Nc1cccnc1)C1CCCN(c2ncnc3c2nc2n3CCCCC2)C1 (stereo unspecified)	0	0	0	0	?	0
CCOC(=O)CSC1=N/C(=C\c2ccc(OC)c(OC)c2)C(=O)N1C	0	26µM	0	0	?	0
Cc1ccc(C)c(-c2cc(C(=O)NCc3cccs3)c3ccccc3n2)c1	0	?	?	0	?	0
CC1=C(C(=O)Nc2cccc(C(=O)N3CCN(c4cccc(C(F)(F)F)c4)CC3)c2)SCCO1	?	15µM	0	?	26µM	-61
Cc1ccc(Cn2nnc3sc4c(c3c2=O)CCC(C)C4)cc1 (stereo unspecified)	-	0	-	-	?	-
Cc1cc(/C=N/NC(N)=S)c(C)n1-c1ccc(Br)cc1	?	2.9µM	?	?	8.2µM	0
CCC1CCCCN1S(=O)(=O)c1ccc(C(=O)Nc2nnc(-c3ccccc3Cl)o2)cc1 (stereo unspecified)	?	5.2µM	?	8.2µM	6.5µM	0
C#Cc1cccc(Nc2nc(NCCOC)nc3ccsc23)c1	?	16µM	-	?	21µM	0
COc1ccc(S(=O)(=O)NCCS(=O)(=O)N2CCN(c3ccccc3)CC2)cc1	0	?	0	0	?	0
C=CCC[C@H](Cc1ccc(F)cc1)C(=O)OC[C@@H](C)NC(=O)[C@H](CC=C)CC(=O)N(CCO)Cc1ccccc1	0	15µM	?	0	18µM	0
CCOC(=O)C1CCN(C(=O)c2c(-c3ccccc3)noc2C)CC1	0	0	0	0	0	-73
CCOC(=O)c1cnc(-n2nc(C)cc2C)nc1Nc1ccc(N(C)C)cc1	0	1.3µM	14.6µM	0	1.84µM	0
CCOc1ccc(S(=O)(=O)n2cc(F)c(=O)[nH]c2=O)cc1	0	0	0	0	0	0
CCCc1c(C(=O)OCC)nnc2c(-c3ccccc3)c(C)nn12	-	?	-	-	0	-
COc1ccc(S(=O)(=O)N2CCCCC2c2cc(C(=O)Nc3ccccc3)no2)cc1 (stereo unspecified)	?	0	-	0	0	0
Cc1ccc(O/C=C2/Nn3c(nnc3-c3cc(-c4ccccc4)n[nH]3)S2)cc1	-	7.1µM	-	-	16µM	-
O=C(CC1CCCC1)Nc1nc2ccccc2[nH]1	0	?	?	0	9.2µM	0
Cc1ccc(S(=O)(=O)N2CC3C(=O)C[C@@H](c4ccccc4)N(S(=O)(=O)c4ccc(CCCOCCOCCNC(=O)OC(C)(C)C)cc4)C3CC2c2ccccc2)cc1 (stereo partly specified)	?	?	-	0	?	0
O=C(Nc1nc(-c2ccc(Cl)cc2)cs1)C1=COCCO1	0	23.1µM	?	0	23.1µM	-84.0
COc1ccc(-n2nnnc2SCC(=O)Nc2ccc(OC)cc2OC)cc1	0	0	?	0	0	0
SMILES	HT1080NT lethal	DT40 TDP1 CPT	ELG1 DNA repair	HT1080 IDH1KD tx	TDP1 cell noCPT	IL1B secr inh
CC1=Nc2ccccc2N=C(NC(=O)CN2CCN(c3ccccc3)CC2)C1c1ccccc1 (stereo unspecified)	0	?	0	0	?	0
CC(=O)CCc1ccc(OCC(O)CNC2CCCc3ccccc32)cc1 (stereo unspecified)	0	?	0	0	?	0
COc1ccccc1Cc1nc2ccccc2n1S(=O)(=O)c1ccc(Cl)cc1	0	0	0	0	?	0
Cc1ccc(C)c(N2N=C(C(=O)Nc3ccccc3N3CCCC3)CCC2=O)c1	?	?	?	?	20.6µM	0
CCOc1ccc(NC(=O)CSc2nc3ccccc3nc2N2CCCC2)cc1	0	?	0	0	16µM	0
COc1cccc(Cn2c(=O)c(-c3cc(F)cc(F)c3)nc3cnc(N4CCN(C)CC4)nc32)c1	-	0	-	-	0	-
Cc1ccc(NC(=O)c2oc3ccccc3c2NC(=O)c2cc3ccccc3o2)cc1	-	?	-	-	16.4µM	-
NC(=O)C1(N2CCCCC2)CCN(C(=O)Nc2ccc(Cl)c(Cl)c2)CC1	-	0	-	-	?	-
COc1ccc(C(=O)/C=C/c2ccc(OCc3ccccc3)cc2)cc1CSCC(=O)O	?	0	0	?	0	0
Cc1cc(C)c(N2C(=O)CC(Sc3ccccc3N)C2=O)c(C)c1 (stereo unspecified)	?	16µM	-	?	7.3µM	0
CC(C)=CC(=O)OCc1cc([N+](=O)[O-])cc2c1OCOC2	0	0	?	0	0	-53
COc1ccc(C(C)n2c(C)c3c(C)nnc(C)c3c2C)cc1 (stereo unspecified)	0	14.6µM	0	0	23.1µM	0
O=C(COC(=O)C1CCN(c2ccc(C(F)(F)F)cn2)CC1)NCc1cccc(Cl)c1	0	0	0	0	0	0
CCN1C(=O)/C(=C\c2ccc(-c3ccc([N+](=O)[O-])cc3OC)o2)SC1=Nc1cccc(C(=O)O)c1	0	0	?	0	0	0
Cc1cc(C)n(-c2ccc(C(=O)NCC(c3ccco3)N3CCCC3)cc2)n1 (stereo unspecified)	0[9.24 µM]	?	0	0	0	0
Cc1c(Cl)cccc1NC(=O)C(C)n1c(=O)cc(C)c2c(C)nn(-c3ccccc3)c21 (stereo unspecified)	-	?	-	-	0	-
CCOCCn1c(=NC(=O)c2ccc(S(=O)(=O)N3CCOCC3)cc2)sc2cc(S(N)(=O)=O)ccc21	0	?	18.3µM	0	?	0
CCc1c(C)c2ccc(O)c(CN3CCN(c4ccc(F)cc4)CC3)c2oc1=O	-	21µM	-	-	?	-
COc1ccc(CNc2nc(Cl)nc3nc[nH]c23)cc1	-	0	-	-	?	-
Cc1ccccc1-c1nc(NC(C)C)nc2ccsc12	0	?	-	0	?	0
CCOc1ccc(N(CC(=O)N2CCN(c3ccccc3OC)CC2)S(=O)(=O)c2ccc(F)cc2)cc1	0	?	?	0	?	0
COc1ccccc1CNc1ccnc(-c2cccnc2)n1	-	?	-	-	0	-
CCN(CC)c1nc(N)c2c(N)nc(OC)cc2c1C#N	0	15µM	-	0	23µM	0
COc1cccc(-c2cc(C(=O)NCc3ccco3)no2)c1	0	0	?	0	0	0
Cc1cc(Cl)ccc1NC(=O)CN(C)C1=NS(=O)(=O)c2ccccc21	0	0	0	0	0	0
CN(C(=O)c1c[nH]c2ccc(S(=O)(=O)Nc3cccc(C(F)(F)F)c3)cc2c1=O)C1CCCCC1	-	0	-	-	0	-

Screens: PubChem, National Center for Advancing Translational Sciences (NCATS)
